Assay results reported in article PMC7862700, “An all-to-all approach to the identification of sequence-specific readers for epigenetic DNA modifications on cytosine”.

What was measured:
Assay in all cases: DAPPL (digital affinity profiling via proximity ligation, sequencing); 10 mM Tris-HCl pH 7.5, 50 mM NaCl, 1 mM DTT, 4% glycerol, room temperature, 30 min; GST-TFs on glutathione beads, 16-mer random dsDNA library, 0.1% formaldehyde crosslink after washing; high values mean tight binding
FEV = target: T1, FEV (Homo sapiens, UniProt Q99581 1-238); conditions: protein: recombinant; tags: N-terminal GST; dsDNA, one strand shown
T1 sequence: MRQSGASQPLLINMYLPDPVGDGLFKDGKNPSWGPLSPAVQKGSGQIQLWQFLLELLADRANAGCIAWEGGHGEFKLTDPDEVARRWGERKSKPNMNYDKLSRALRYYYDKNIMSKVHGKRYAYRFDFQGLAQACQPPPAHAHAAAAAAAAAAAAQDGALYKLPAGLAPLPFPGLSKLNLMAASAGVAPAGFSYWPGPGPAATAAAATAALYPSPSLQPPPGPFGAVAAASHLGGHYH
In short: (§1)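 Each value of binding signal is a hexamer's read frequency for a factor divided by the same hexamer's frequency in the tag-only sample. Barcoded, bead-captured GST fusions of human transcription factors made in yeast were pooled with that sample and incubated with 200 nmole of a random double-stranded 16-mer DNA library in Tris/NaCl/DTT/glycerol buffer at room temperature for 30 min. Washing, 0.1% formaldehyde crosslinking, proximity ligation, PCR and Illumina NextSeq500 sequencing followed.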

ETV5 = ETV5 (Homo sapiens, UniProt P41161 1-510); conditions: protein: recombinant; tags: N-terminal GST; dsDNA, one strand shown
Chain of ETV5 (P41161 whole entry): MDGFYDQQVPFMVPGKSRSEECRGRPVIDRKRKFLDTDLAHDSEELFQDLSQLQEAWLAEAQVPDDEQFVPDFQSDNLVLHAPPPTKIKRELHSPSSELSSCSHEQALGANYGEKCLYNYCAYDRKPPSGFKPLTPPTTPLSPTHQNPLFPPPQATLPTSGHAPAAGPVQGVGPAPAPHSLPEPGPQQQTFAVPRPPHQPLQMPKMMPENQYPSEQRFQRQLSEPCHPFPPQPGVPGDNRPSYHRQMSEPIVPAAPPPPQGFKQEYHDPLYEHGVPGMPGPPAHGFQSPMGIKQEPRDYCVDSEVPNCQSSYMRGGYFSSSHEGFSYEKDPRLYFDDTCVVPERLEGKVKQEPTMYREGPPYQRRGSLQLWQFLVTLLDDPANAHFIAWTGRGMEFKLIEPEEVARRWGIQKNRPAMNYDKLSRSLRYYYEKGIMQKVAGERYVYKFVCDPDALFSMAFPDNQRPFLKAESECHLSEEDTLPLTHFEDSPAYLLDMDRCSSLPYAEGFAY
In short: as §1

HSF1 = HSF1 (Homo sapiens, UniProt Q00613 1-529); conditions: protein: recombinant; tags: N-terminal GST; chain copies: 3; dsDNA, one strand shown
Chain of HSF1 (Q00613 whole entry): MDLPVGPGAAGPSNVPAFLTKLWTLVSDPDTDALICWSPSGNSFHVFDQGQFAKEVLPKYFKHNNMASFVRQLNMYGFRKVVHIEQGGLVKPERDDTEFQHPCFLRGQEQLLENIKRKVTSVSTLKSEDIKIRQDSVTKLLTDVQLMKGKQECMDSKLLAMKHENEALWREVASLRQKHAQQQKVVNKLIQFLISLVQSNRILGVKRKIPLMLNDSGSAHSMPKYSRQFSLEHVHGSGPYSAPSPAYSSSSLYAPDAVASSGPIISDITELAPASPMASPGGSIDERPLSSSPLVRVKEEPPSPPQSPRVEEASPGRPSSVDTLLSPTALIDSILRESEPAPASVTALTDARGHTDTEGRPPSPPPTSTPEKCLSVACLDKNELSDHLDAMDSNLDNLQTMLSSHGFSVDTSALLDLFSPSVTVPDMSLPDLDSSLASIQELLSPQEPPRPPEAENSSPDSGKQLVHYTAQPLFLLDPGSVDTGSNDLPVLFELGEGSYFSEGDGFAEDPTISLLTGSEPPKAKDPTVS
In short: as §1

SPIC = target: T2, SPIC (Homo sapiens, UniProt Q8N5J4 1-248); conditions: protein: recombinant; tags: N-terminal GST; dsDNA, one strand shown
T2 sequence: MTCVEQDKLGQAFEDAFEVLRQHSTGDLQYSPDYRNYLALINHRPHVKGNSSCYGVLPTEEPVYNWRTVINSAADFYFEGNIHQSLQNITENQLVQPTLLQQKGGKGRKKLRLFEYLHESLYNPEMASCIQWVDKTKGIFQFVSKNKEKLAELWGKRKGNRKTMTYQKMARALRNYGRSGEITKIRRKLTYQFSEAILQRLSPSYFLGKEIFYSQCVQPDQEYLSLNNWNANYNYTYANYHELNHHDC
In short: as §1

ELF4 = ELF4 (Homo sapiens, UniProt Q99607 1-663); conditions: protein: recombinant; tags: N-terminal GST; dsDNA, one strand shown
Chain of ELF4 (Q99607 whole entry): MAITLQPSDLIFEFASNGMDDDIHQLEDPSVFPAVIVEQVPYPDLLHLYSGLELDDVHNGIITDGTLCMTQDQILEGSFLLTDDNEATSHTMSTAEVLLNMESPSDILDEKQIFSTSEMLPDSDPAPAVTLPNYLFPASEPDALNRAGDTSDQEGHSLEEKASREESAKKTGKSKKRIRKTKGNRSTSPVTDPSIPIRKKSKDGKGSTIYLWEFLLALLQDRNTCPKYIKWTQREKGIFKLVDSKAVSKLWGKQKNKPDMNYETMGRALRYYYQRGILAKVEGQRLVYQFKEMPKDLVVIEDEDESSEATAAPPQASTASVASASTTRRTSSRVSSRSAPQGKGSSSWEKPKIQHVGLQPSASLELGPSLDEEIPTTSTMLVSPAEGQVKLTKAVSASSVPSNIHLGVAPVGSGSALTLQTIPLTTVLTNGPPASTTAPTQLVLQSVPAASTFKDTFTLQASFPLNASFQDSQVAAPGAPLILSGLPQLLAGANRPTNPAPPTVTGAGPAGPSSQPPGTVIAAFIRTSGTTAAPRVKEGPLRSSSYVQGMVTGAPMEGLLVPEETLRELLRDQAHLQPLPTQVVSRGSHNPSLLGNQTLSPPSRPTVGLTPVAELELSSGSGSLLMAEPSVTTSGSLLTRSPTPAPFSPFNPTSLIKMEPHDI
In short: as §1

ELK4 = target: T3, ELK4 (Homo sapiens, UniProt P28324-2 1-405); conditions: protein: recombinant; tags: N-terminal GST; dsDNA, one strand shown
T3 sequence: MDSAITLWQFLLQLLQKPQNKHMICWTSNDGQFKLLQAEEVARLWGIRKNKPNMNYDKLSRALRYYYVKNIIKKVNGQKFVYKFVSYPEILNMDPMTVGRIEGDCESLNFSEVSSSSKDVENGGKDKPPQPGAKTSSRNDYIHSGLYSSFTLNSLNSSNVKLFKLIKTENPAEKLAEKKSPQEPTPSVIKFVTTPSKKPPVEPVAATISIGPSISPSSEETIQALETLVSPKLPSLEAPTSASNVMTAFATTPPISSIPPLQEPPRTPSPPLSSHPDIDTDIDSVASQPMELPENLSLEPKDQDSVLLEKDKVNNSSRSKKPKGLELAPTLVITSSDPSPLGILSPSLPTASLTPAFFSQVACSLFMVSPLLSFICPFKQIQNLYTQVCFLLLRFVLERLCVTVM
In short: as §1

ETV2 = target: T4, ETV2 (Homo sapiens, UniProt O00321 1-342); conditions: protein: recombinant; tags: N-terminal GST; dsDNA, one strand shown
T4 sequence: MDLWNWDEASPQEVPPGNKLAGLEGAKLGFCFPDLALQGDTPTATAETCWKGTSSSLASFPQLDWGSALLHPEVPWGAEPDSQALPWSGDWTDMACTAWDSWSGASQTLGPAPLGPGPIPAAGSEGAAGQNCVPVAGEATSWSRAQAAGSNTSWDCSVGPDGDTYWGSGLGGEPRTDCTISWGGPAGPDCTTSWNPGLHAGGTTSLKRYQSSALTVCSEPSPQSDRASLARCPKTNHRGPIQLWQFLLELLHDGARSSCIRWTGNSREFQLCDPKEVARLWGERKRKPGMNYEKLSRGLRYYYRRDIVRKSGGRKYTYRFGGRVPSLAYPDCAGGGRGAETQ
In short: as §1

ELF3 = target: T5, ELF3 (Homo sapiens, UniProt P78545 1-371); conditions: protein: recombinant; tags: N-terminal GST; dsDNA, one strand shown
T5 sequence: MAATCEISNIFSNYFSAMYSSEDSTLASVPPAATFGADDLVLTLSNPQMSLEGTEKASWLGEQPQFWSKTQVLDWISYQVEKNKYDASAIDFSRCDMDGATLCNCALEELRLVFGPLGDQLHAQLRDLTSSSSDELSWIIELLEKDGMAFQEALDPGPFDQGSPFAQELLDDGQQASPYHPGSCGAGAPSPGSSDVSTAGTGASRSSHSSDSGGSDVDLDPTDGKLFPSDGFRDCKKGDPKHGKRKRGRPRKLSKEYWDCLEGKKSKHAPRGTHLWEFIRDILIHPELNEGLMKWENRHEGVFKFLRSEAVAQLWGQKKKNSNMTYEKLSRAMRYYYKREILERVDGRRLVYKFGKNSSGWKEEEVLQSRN
In short: as §1

CRX = CRX (Homo sapiens, UniProt O43186 1-299); conditions: protein: recombinant; tags: N-terminal GST; dsDNA, one strand shown
Chain of CRX (O43186 whole entry): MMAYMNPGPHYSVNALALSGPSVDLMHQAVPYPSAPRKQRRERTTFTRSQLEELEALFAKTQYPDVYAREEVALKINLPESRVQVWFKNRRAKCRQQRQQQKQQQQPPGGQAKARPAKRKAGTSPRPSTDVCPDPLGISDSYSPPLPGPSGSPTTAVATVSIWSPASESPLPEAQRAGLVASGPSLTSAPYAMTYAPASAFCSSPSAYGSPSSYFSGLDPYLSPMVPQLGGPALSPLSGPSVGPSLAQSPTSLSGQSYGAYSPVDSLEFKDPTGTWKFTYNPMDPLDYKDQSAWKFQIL
In short: as §1

ETV1 = ETV1 (Homo sapiens, UniProt P50549 1-477); conditions: protein: recombinant; tags: N-terminal GST; dsDNA, one strand shown
Chain of ETV1 (P50549 whole entry): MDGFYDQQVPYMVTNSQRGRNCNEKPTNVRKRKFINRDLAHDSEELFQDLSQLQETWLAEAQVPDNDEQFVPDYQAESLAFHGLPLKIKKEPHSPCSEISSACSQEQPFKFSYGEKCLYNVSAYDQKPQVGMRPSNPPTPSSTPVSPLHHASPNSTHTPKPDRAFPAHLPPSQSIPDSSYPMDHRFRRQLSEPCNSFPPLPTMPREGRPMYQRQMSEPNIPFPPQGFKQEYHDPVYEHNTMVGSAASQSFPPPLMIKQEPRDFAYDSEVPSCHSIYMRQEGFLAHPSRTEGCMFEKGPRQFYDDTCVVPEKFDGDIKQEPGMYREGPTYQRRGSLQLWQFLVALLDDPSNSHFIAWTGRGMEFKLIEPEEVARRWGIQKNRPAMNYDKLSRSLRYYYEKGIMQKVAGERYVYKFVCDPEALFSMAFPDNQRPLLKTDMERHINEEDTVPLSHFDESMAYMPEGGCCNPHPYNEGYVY
In short: as §1

ERF = target: T6, ERF (Homo sapiens, UniProt P50548 1-548); conditions: protein: recombinant; tags: N-terminal GST; dsDNA, one strand shown
T6 sequence: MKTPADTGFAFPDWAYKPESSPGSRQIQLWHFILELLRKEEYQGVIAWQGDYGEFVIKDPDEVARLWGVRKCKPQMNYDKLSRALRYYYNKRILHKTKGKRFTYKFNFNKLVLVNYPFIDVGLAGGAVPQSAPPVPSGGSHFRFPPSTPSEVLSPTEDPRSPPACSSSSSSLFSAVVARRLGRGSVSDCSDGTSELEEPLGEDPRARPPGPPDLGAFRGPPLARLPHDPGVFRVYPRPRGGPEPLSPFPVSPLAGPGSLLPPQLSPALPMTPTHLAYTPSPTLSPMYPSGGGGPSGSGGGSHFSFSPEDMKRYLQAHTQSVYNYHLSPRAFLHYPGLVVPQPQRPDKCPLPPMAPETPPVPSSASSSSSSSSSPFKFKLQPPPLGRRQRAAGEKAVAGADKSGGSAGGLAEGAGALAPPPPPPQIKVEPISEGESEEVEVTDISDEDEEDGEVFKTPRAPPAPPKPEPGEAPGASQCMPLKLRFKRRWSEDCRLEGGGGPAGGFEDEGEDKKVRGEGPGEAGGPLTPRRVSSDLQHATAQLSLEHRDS
In short: as §1

ETV3L = target: T7, ETV3L (Homo sapiens, UniProt Q6ZN32 1-361); conditions: protein: recombinant; tags: N-terminal GST; dsDNA, one strand shown
T7 sequence: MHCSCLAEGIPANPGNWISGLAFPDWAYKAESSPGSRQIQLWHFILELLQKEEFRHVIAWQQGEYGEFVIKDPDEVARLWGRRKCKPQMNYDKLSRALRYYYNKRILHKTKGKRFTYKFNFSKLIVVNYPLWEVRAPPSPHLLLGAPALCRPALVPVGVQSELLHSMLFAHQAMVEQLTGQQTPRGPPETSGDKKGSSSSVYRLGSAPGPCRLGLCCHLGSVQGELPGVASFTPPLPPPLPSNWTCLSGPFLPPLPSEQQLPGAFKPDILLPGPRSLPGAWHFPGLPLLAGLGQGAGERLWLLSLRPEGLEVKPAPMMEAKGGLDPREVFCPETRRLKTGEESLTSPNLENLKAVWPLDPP
In short: as §1

ETS2 = target: T8, ETS2 (Homo sapiens, UniProt P15036 1-469); conditions: protein: recombinant; tags: N-terminal GST; dsDNA, one strand shown
T8 sequence: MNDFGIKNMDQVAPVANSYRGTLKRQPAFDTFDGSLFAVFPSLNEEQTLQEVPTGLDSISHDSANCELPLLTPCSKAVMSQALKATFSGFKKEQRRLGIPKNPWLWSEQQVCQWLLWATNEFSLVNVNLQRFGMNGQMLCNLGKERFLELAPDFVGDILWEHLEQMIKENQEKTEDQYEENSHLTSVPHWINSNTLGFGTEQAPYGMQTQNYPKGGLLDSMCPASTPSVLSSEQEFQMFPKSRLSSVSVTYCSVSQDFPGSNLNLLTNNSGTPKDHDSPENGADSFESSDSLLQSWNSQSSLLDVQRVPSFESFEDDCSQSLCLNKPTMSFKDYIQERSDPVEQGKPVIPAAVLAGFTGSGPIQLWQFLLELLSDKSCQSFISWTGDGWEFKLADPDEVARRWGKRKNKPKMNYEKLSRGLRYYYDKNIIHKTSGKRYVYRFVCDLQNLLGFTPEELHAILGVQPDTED
In short: as §1

SPDEF = target: T9, SPDEF (Homo sapiens, UniProt O95238 1-335); conditions: protein: recombinant; tags: N-terminal GST; dsDNA, one strand shown
T9 sequence: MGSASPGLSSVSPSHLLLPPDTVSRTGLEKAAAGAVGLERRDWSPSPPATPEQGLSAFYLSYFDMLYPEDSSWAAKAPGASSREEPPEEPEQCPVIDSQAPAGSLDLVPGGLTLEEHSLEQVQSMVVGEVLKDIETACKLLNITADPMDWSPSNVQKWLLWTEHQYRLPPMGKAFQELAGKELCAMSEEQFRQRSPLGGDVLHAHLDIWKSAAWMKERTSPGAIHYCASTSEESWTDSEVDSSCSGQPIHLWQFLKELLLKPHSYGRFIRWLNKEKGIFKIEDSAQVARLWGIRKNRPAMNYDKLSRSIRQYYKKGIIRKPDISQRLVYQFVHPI
In short: as §1

ETV7 = target: T10, ETV7 (Homo sapiens, UniProt Q9Y603 1-341); conditions: protein: recombinant; tags: N-terminal GST; dsDNA, one strand shown
T10 sequence: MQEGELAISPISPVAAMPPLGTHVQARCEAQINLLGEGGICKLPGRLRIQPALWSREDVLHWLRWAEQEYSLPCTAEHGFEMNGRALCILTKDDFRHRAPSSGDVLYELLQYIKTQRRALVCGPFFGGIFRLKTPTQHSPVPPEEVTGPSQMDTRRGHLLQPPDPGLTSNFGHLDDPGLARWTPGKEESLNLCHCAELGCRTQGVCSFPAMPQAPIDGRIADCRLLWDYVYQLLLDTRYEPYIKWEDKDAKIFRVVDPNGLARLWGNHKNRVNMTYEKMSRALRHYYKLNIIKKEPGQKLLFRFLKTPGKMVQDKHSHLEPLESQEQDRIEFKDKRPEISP
In short: as §1

ELF5 = target: T11, ELF5 (Homo sapiens, UniProt Q9UKW6-2 1-255); conditions: protein: recombinant; tags: N-terminal GST; dsDNA, one strand shown
T11 sequence: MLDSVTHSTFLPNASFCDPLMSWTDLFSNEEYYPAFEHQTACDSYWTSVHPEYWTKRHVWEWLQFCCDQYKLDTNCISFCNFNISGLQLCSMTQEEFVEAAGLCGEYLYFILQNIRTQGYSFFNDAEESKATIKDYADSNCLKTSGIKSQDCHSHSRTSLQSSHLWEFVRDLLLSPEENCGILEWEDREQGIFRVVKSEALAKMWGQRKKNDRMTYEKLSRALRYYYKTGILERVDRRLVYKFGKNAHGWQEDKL
In short: as §1

ETV3 = target: T12, ETV3 (Homo sapiens, UniProt P41162-2 1-143); conditions: protein: recombinant; tags: N-terminal GST; dsDNA, one strand shown
T12 sequence: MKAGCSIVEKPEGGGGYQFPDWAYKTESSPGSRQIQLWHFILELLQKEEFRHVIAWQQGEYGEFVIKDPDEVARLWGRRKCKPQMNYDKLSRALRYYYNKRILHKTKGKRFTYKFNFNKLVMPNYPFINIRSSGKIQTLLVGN
In short: as §1

ETV6 = ETV6 (Homo sapiens, UniProt P41212 1-452); conditions: protein: recombinant; tags: N-terminal GST; dsDNA, one strand shown
Chain of ETV6 (P41212 whole entry): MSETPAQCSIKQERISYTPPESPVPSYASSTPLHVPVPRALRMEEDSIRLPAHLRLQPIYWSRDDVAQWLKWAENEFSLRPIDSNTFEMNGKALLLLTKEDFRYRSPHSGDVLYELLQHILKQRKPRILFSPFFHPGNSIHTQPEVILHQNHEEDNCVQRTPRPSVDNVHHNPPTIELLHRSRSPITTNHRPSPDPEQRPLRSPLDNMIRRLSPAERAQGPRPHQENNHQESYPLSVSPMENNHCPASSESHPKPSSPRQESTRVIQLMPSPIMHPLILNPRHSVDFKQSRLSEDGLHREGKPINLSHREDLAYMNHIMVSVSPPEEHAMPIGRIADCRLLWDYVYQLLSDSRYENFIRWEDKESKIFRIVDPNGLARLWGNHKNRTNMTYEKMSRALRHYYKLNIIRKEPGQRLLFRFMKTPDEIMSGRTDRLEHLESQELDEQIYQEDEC
In short: as §1

With TTCTGT the binding signal (FEV) was 1.27 fold enrichment (6-mer frequency, TF over GST control), the binding signal (ETV5) was 1.26 fold enrichment (6-mer frequency, TF over GST control) and the binding signal (HSF1) was 1.6 fold enrichment (6-mer frequency, TF over GST control). For the same sequence, the binding signal (SPIC) was 1.41 fold enrichment (6-mer frequency, TF over GST control), the binding signal (ELF4) was 1.3 fold enrichment (6-mer frequency, TF over GST control) and the binding signal (ELK4) was 1.5 fold enrichment (6-mer frequency, TF over GST control). The binding signal (ETV2) was 1.35 fold enrichment (6-mer frequency, TF over GST control), the binding signal (ELF3) was 1.24 fold enrichment (6-mer frequency, TF over GST control) and the binding signal (CRX) was 1.31 fold enrichment (6-mer frequency, TF over GST control). The binding signal (ETV1) was 1.32 fold enrichment (6-mer frequency, TF over GST control), the binding signal (ERF) was 1.39 fold enrichment (6-mer frequency, TF over GST control) and the binding signal (ETV3L) was 1.42 fold enrichment (6-mer frequency, TF over GST control). The binding signal (ETS2) was 1.29 fold enrichment (6-mer frequency, TF over GST control), the binding signal (SPDEF) was 1.15 fold enrichment (6-mer frequency, TF over GST control) and the binding signal (ETV7) was 1.26 fold enrichment (6-mer frequency, TF over GST control). The binding signal (ELF5) was 1.29 fold enrichment (6-mer frequency, TF over GST control), the binding signal (ETV3) was 1.19 fold enrichment (6-mer frequency, TF over GST control) and the binding signal (ETV6) was 1.38 fold enrichment (6-mer frequency, TF over GST control).
